Assay results: ChEMBL document CHEMBL4513146, “CO-ADD screening of Karazin Kharkiv National University (Ukraine) compounds”
Measured potencies and affinities stand elsewhere.

Experiments:
Staphylococcus aureus = details: Concentration 32 ug.mL-1;; ASSAY_TEST Inhibition of Bacterial Growth; detection method Absorption (OD600); MEDIA CAMHB; plate type 384well; NBS; CORNING #3640; time 18 hr
Escherichia coli = details: Concentration 32 ug.mL-1;; ASSAY_TEST Inhibition of Bacterial Growth; detection method Absorption (OD600); MEDIA CAMHB; plate type 384well; NBS; CORNING #3640; time 18 hr

Structure (SMILES) | Inhibition (Staphylococcus aureus) [%] | Inhibition (Escherichia coli) [%]
CC(C)c1nnc2c(=O)n(CC(=O)Nc3cccc(Br)c3)c3ccccc3n12 | 13.16 | -0.75
O=C(Cn1nc2c(Sc3ccccc3)nccn2c1=O)Nc1ccc(Br)cc1F | 5.84 | -2.08
O=C(Cn1nc2c(SC3CCCCC3)nccn2c1=O)Nc1cccc(Cl)c1 | -15.22 | -17.9
Cc1ccc(Oc2nccn3c(=O)n(CC(=O)Nc4ccccc4C(F)(F)F)nc23)cc1 | 6.18 | 0.58
CCC(C)NC(=O)Cn1nc2n(Cc3ccco3)c(=O)c3sccc3n2c1=O (stereo not drawn) | 7.96 | 2.21
Cc1cc(C)c(NC(=O)Cn2nc3c4cc(-c5ccc(C)c(C)c5)nn4ccn3c2=O)c(C)c1 | -7.12 | -12.18
Cc1cccc(C)c1NC(=O)CSc1nnc2c3cc(-c4ccccc4)nn3ccn12 | -21.6 | -21.37
CCc1nnc2c(SCC(=O)Nc3ccc(Cl)cc3)nc3ccccc3n12 | 15.07 | 2.66
Cc1ccc(Cn2c(=O)c3ccccc3n3c(=O)n(CC#N)nc23)cc1 | 3.14 | -7.28
Cn1c(=O)c2sccc2n2c(=O)n(Cc3ccc(Cl)cc3)nc12 | 3.13 | -4.41
CC1CCN(C(=O)Cn2nc3n(Cc4cccs4)c(=O)c4sccc4n3c2=O)CC1 | 3.66 | -8.96
Cc1ccc(Oc2nccn3c(=O)n(CC(=O)Nc4ccccc4Br)nc23)cc1 | 10.09 | -0.96
CC(C)CCn1c(=O)c2ccccc2n2c(=O)n(CC#N)nc12 | 16.96 | 1.73
Cc1ccc(-c2ccc3nn(CC(=O)Nc4ccc(Cl)cc4)c(=O)n3n2)cc1C | 7.83 | -3.03
CCCc1nnc2c(=O)n(CC(=O)Nc3ccc(NC(C)=O)cc3)c3ccccc3n12 | 9.51 | -0.84
Cc1cc(C)c(NC(=O)Cn2nc3c(N4CCCC(C)C4)nccn3c2=O)c(C)c1 (stereo not drawn) | -1.28 | -2.83
Cc1ccc(-n2ccn3c(SCC(N)=O)nnc3c2=O)cc1C | 19.3 | 0.16
Cc1cc(C)cc(Oc2nccn3c(=O)n(CC(=O)Nc4cccc(Cl)c4)nc23)c1 | -12.18 | -3.44
CCN(C(=O)Cn1nc2cc(C)nc(Nc3ccc(C)c(F)c3)n2c1=O)c1ccccc1 | 15.67 | -1.02
Cc1cc(C)cc(NC(=O)Cn2nc3ccc(SC(C)(C)C)nn3c2=O)c1 | 9.02 | -2.5
COc1ccc(NC(=O)Cn2nc3ccc(-c4ccc(C)c(C)c4)nn3c2=O)cc1OC | 11.61 | -6.17
Cc1ccc(NC(=O)Cn2nc3ccc(SC4CCCCC4)nn3c2=O)cc1 | -13.21 | -13.34
Cc1ccc(-c2cc3c4nn(CC(=O)Nc5cc(Cl)ccc5C)c(=O)n4ccn3n2)cc1C | 2.42 | -7.74
CC(C)c1nnc2c(SCC(=O)Nc3cccc(Br)c3)nc3ccccc3n12 | 4.41 | -8.3
COc1cccc(NC(=O)Cn2c(=O)c3nnc(C(C)C)n3c3ccccc32)c1 | 22.3 | 0.77

Structure (SMILES) | Inhibition (Staphylococcus aureus) [%] | Inhibition (Escherichia coli) [%]
COc1ccccc1-n1ccn2c(SCC(=O)NCc3ccc(Cl)cc3)nnc2c1=O | 12.53 | -3.51
Cc1ccc(-c2cc3c4nnc(SCC(=O)Nc5cccc(Br)c5)n4ccn3n2)cc1 | 5.15 | -4.56
CCc1ccc(NC(=O)Cn2nc3ccc(SC(C)(C)C)nn3c2=O)cc1 | 4.76 | -1.87
COC(=O)c1ccccc1NC(=O)Cn1nc2c(Oc3ccccc3)nccn2c1=O | 8.3 | -3.16
O=C(Cn1nc2ccc(SCc3ccc(Cl)cc3)nn2c1=O)NCc1ccc2c(c1)OCO2 | -2.67 | -11.22
Cc1nnc2c(=O)n(CC(=O)Nc3ccccc3F)c3ccccc3n12 | -11.2 | 1.77
CSc1cccc(NC(=O)Cn2nc3ccc(-c4ccc(C)c(C)c4)nn3c2=O)c1 | -11.35 | -14.99
Cc1cc(C)c(NC(=O)Cn2nc3ccc(SC4CCCCC4)nn3c2=O)c(C)c1 | 7.62 | -6.45
COc1ccc(-c2cc3c4nn(CC(=O)Nc5ccc(OC)c(OC)c5)c(=O)n4ccn3n2)cc1 | 2.65 | 2.66
Cc1nnc2c(S(=O)(=O)N(Cc3ccccc3Cl)c3ccc(F)c(F)c3)cccn12 | 38.47 | -6.82
Cc1ccc(Cn2nc3c(=O)n(-c4cccc(Cl)c4C)ccn3c2=O)cc1 | 8.26 | -3.14
Cc1ccc(NC(=O)Cn2nc3c(SCc4ccc(Cl)cc4)nccn3c2=O)cc1F | 5.52 | 0.08
COc1ccccc1NC(=O)Cn1nc2c3cc(-c4ccc(C)c(C)c4)nn3ccn2c1=O | 6.99 | 2.41
CCCCOc1ccc(-c2cc3c4nnc(SCC(=O)Nc5ccc(Cl)cc5)n4ccn3n2)cc1 | 6.59 | -0.55
O=C(CCc1nnc2c3cc(-c4ccc(Cl)cc4)nn3ccn12)N1CCN(c2ccccn2)CC1 | 5.65 | -0.84
COc1ccc(N2CCN(C(=O)Cn3nc4ccc(-c5ccc(Cl)cc5)nn4c3=O)CC2)cc1 | 9.33 | -1.38
Cc1ccc(-c2ccc3nn(CC(=O)Nc4ccc(C(C)C)cc4)c(=O)n3n2)cc1C | -10.47 | -13.87
O=C(Cn1nc2c(Sc3ccccc3)nccn2c1=O)Nc1ccc2c(c1)OCO2 | -26.09 | 0.44
Cc1ccc(C)c(Cn2nc3ccc(-c4ccc(C)c(C)c4)nn3c2=O)c1 | 6.01 | -0.08
COc1cccc(-n2ccn3c(SCc4cccc(C(F)(F)F)c4)nnc3c2=O)c1 | 7.34 | -9.08
CCOc1ccc(-n2ccn3c(SCC(N)=O)nnc3c2=O)cc1 | 8.32 | 3.76
CCc1nnc2c(S(=O)(=O)N(Cc3cc(F)cc(F)c3)c3ccccc3)cccn12 | 7.38 | -4.8
Cc1c(Cl)cccc1-n1ccn2c(=S)[nH]nc2c1=O | 26.02 | 0.89
COc1ccc(CNC(=O)CSc2nnc3c4cc(-c5ccc(OC)cc5)nn4ccn23)cc1 | 4.43 | 0.23
